“And” between values parts separate entries of the source, which are not always exact repeats. Equal values may be shown once. Records with an inconclusive call do not appear. The source made the active and inactive calls. Unless noted, calls come from the whole dose curve; as a rule, active = well fitted curve in the direction sought with a large enough effect in the repeat runs; inconclusive = weak or mixed curves; inactive = no such curve, though single readings can be large; an effect the other way counts as inactive or inconclusive.
Tests used:
[1] = target: Thyrotropin receptor (Homo sapiens) (UniProt P16473); experiment: qHTS assay to identify small molecule antagonists of the thyroid stimulating hormone receptor (TSHR) signaling pathway (AID 1259385; calls by dose curve; note: nearly all actives have a fitted effect of over 20% in size)
Procedure, shortened: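 TSHR-HEK293 cells (800/well) plated 18 h, then compounds with Ro20-1724 and TSH at 1.5 ng/mL final, 30 min at room temperature. cAMP quantified by HTRF (cAMP-d2/anti-cAMP-cryptate, 1 h); 15 concentrations in triplicate.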

[2] = qHTS assay to identify small molecule agonists of the estrogen receptor alpha (ER-alpha) signaling pathway in the presence of an antagonist - cell viability counter screen (AID 1259386);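 note: series mostly up to about 92 µM; cells exposed to compounds for 22 h at 37 °C before the viability read; nearly all actives have a fitted effect of over 30% in size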
Procedure, shortened: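 Viability counter screen using VM7Luc4E2 (full-length ER-alpha, four ERE-luciferase). The cells were treated with compounds alongside ICI-182,780 10.0nM for 22hr, and live-cell protease fluorescence was quantified with CellTiter-Fluor.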

[3] = target: Progesterone receptor (Homo sapiens) (UniProt P06401); experiment: qHTS assay to identify small molecule agonists of the progesterone receptor (PR) signaling pathway (AID 1346784; calls by dose curve; note: nearly all actives have a fitted effect of over 30% in size)
Procedure, shortened: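 Agonist qHTS: compounds pinned onto 3,000 PR-UAS-bla HEK 293T cells per well in charcoal-stripped serum medium, 16hr at 37C, then beta-lactamase activity measured by LiveBLAzer FRET fluorescence after 2 hours at room temperature.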

[4] = target: Progesterone receptor (Homo sapiens) (UniProt P06401); experiment: qHTS assay to identify small molecule antagonists of the progesterone receptor (PR) signaling pathway (AID 1346795; active = well fitted inhibition curve with a large enough effect in the signal ratio in the repeat runs, not every such curve was filed as active; the % refers to the signal ratio)
Procedure, shortened: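 Antagonist mode with agonist R5020 at 1 nM final and 16 hr incubation at 37C. Reporter was beta-lactamase driven by UAS in HEK293T (PR-UAS-bla), 2% charcoal-stripped serum; signal from LiveBLAzer FRET substrate, 2 hr at room temperature.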

[5] = qHTS assay to identify small molecule antagonists of the progesterone receptor (PR) signaling pathway - cell viability counter screen (AID 1346798); note: series mostly up to about 92 µM; nearly all actives have a fitted effect of over 50% in size
Procedure, shortened: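 Cytotoxicity read as CellTiter-Glo luminescence (30 min, room temperature) in the same wells as the beta-lactamase readout. HEK293T PR-UAS-bla cells in charcoal-stripped 2% FBS received compound and R5020, then 16 h at 37C, 5% CO2.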

[6] = qHTS assay to identify small molecule antagonists of the TGF-beta/Smad signaling pathway - cell viability counter screen (AID 1346824); note: nearly all actives have a fitted effect of over 50% in size
Procedure, shortened: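 SBE-bla HEK 293T cells, incubated overnight, then compound plus 0.25 ng/mL TGF-beta1 (stock added) for 5 hr at 37 C. Viability was read in the same wells by CellTiter-Glo luminescence after 30 min at room temperature.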

[7] = qHTS assay to identify small molecule agonists of the TGF-beta/Smad signaling pathway - cell viability counter screen (AID 1346829); note: top concentration of the series differs between compounds; nearly all actives have a fitted effect of over 45% in size
Procedure, shortened: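 Here the cytotoxicity of library compounds is measured in SBE-bla HEK 293T cells treated for 5 hr, using CellTiter-Glo added to wells already read for the beta-lactamase reporter.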

[8] = qHTS assay to identify small molecule agonists of the TGF-beta/Smad signaling pathway (AID 1346859; active = well fitted activation curve with a large enough effect in the signal ratio in the repeat runs, not every such curve was filed as active; the % refers to the signal ratio; note: series mostly up to about 77 µM)
Procedure, shortened: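 Fluorescence (ex 405 nm; em 460 and 530 nm) was read 2 h after LiveBLAzer FRET substrate at RT. The preceding compound treatment of overnight-plated SBE-bla HEK293T cells lasted 5 h at 37 C.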

[9] = target: Thyrotropin-releasing hormone receptor (Homo sapiens) (UniProt P34981); experiment: qHTS assay to identify small molecule antagonists of the thyrotropin-releasing hormone receptor (TRHR) signaling pathway (AID 1346877; active = well fitted inhibition curve with a large enough effect in the repeat runs, not every such curve was filed as active; note: series mostly up to about 51 µM)
Procedure, shortened: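 Following an 18 h incubation at 37 °C and a 2 h calcium dye load, TRHR-HEK293 cells were exposed to compound (5 min, room temperature) and challenged with TRH, 1 nM final.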

[10] = target: Thyrotropin-releasing hormone receptor (Homo sapiens) (UniProt P34981); experiment: qHTS assay to identify small molecule agonists of the thyrotropin-releasing hormone receptor (TRHR) signaling pathway (AID 1346891; calls by dose curve; note: series mostly up to about 58 µM)
Procedure, shortened: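 Agonist-mode intracellular calcium readout: kinetic fluorescence over 3 min at 1 s intervals after compound addition to TRHR-HEK293 cells (18 h seeded, 2 h dye-loaded at 37 C). Fifteen concentrations, triplicates.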

[11] = Human pregnane X receptor (PXR) small molecule agonists, qHTS cell viability counter screen (AID 1346977); note: nearly all actives have a fitted effect of over 50% in size
Procedure, shortened: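 Same-well viability read: CellTiter-Fluor added after 23 hr compound exposure, fluorescence measured 1 hr later. Cells were PXR-Luc HepG2 seeded at 2,000/well in 5% charcoal-stripped FBS medium, rested 5 hr before dosing at 37 C.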

[12] = Caspase-3/7 induction in HepG2 cells by small molecules, qHTS assay (AID 1346978); note: nearly all actives have a fitted effect of over 15% in size
Procedure, shortened: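 Wild-type HepG2 cells, 2,000/well, settled 5 hr at 37 C and 5% CO2, then compound-treated for 17 hr; caspase-3/7 activity read by luminescent Caspase-Glo 3/7 after 30 min at room temperature.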

[13] = Caspase-3/7 induction in CHO-K1 cells by small molecules, qHTS cell viability counter screen (AID 1346979); note: nearly all actives have a fitted effect of over 35% in size
Procedure, shortened: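 Cytotoxicity counter screen: CellTiter-Fluor added to compound-treated wild-type CHO-K1 cells at 16 h (37C, 5% CO2), fluorescence measured 1 h later; same wells as caspase-3/7 measurement.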

[14] = Caspase-3/7 induction in CHO-K1 cells by small molecules, qHTS assay (AID 1346980); note: nearly all actives have a fitted effect of over 15% in size
Procedure, shortened: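 Wild-type CHO-K1 cells exposed to compounds for 17hr at 37 C, 5% CO2. Caspase-3/7 activity then measured by Caspase-Glo 3/7 luminescence after 30min at room temperature.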

[15] = Caspase-3/7 induction in HepG2 cells by small molecules, qHTS cell viability counter screen (AID 1346981); note: series mostly up to about 92 µM; nearly all actives have a fitted effect of over 30% in size
Procedure, shortened: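 Viability determined by CellTiter-Fluor fluorescence in HepG2 wells also used for the luminescent Caspase-Glo 3/7 read. Compounds were present for 16 hr at 37 C, 5% CO2 before reagent addition.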

[16] = target: Nuclear receptor subfamily 1 group I member 2 (Homo sapiens) (UniProt O75469); experiment: Human pregnane X receptor (PXR) small molecule agonists, qHTS assay (AID 1346982); note: nearly all actives have a fitted effect of over 35% in size; note: potency is the fitted concentration of half-maximal effect
Procedure, shortened: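 Compound-induced hPXR transactivation of a CYP3A4 luciferase reporter was scored in HepG2 PXR-Luc cells over 24 hr at 37 C, 5% CO2, by luminescence.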

[17] = target: Nuclear receptor subfamily 1 group I member 2 (Homo sapiens) (UniProt O75469); experiment: CYP3A4 induction through human pregnane X receptor (PXR) by small molecules, qHTS assay (AID 1346984); note: nearly all actives have a fitted effect of over 40% in size
Procedure, shortened: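 Readings come from a luciferase reporter: DPX-2 cells, which are HepG2 cotransfected with PXR and a CYP3A4-promoter construct, were exposed to test compounds for 24 h at 37C before One-Glo detection.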

[18] = target: Nuclear receptor subfamily 1 group I member 2 (Homo sapiens) (UniProt O75469); experiment: Human pregnane X receptor (PXR) activation by small molecules, qHTS assay (AID 1346985); note: nearly all actives have a fitted effect of over 40% in size
Procedure, shortened: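 DPX-2 cells (HepG2 co-transfected with a PXR response element and a CYP3A4-promoter luciferase construct) were seeded at 2,000 per well, rested 5 hr at 37C, then exposed to DMSO-dissolved compounds for 24 hr. Activation was read as luciferase luminescence.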

[19] = qHTS assay to identify small molecule agonists of the progesterone receptor (PR) signaling pathway - cell viability counter screen (AID 1346799; calls by dose curve; note: nearly all actives have a fitted effect of over 45% in size)
Procedure, shortened: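 Cytotoxicity measured by CellTiter-Glo luminescence (30 min, RT) in the same wells as the PR beta-lactamase agonist read. Those HEK293T cells had 16 h compound treatment at 37 C in 2% charcoal-stripped FBS medium.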
% is set by controls: 0 for no effect and ±100 for the full control effect.

Nuclear receptor subfamily 1 group I member 2 (Homo sapiens), sequence (O75469 whole entry, looked up): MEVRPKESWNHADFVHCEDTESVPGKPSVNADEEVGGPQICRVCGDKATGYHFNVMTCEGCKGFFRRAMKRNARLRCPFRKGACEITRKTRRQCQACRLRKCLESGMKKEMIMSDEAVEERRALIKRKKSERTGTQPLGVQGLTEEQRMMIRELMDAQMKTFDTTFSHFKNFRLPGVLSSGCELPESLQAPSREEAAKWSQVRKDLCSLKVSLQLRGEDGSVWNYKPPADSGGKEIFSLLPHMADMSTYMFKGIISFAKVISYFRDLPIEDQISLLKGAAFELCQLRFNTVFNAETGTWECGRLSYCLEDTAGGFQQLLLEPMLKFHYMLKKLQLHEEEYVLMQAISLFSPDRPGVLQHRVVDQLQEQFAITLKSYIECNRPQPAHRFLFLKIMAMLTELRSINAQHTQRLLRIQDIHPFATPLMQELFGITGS
Progesterone receptor (Homo sapiens), sequence (P06401 whole entry, looked up): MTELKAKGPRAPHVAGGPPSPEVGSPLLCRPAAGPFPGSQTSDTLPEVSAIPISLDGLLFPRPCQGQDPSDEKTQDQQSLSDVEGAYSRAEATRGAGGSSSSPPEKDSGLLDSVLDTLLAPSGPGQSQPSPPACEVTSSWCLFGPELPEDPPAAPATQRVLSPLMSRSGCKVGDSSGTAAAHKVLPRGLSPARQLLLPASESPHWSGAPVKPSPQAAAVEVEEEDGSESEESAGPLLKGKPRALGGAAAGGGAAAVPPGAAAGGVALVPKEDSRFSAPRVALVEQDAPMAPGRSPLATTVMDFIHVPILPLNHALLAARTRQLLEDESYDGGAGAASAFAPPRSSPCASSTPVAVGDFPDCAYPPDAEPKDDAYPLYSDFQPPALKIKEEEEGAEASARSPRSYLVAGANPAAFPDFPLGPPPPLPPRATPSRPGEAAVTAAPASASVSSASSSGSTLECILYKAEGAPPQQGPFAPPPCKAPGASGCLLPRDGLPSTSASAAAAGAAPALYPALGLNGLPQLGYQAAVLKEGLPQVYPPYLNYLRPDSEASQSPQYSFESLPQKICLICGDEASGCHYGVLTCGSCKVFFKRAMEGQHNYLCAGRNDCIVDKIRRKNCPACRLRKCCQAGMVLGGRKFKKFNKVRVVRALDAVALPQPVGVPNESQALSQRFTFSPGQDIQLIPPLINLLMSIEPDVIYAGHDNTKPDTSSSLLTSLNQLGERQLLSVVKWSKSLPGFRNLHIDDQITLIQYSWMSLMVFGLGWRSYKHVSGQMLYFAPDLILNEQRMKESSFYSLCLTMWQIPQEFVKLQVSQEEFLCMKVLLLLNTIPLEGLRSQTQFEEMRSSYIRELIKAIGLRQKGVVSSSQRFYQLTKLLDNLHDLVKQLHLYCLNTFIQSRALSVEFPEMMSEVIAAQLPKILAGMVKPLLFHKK
Thyrotropin receptor (Homo sapiens), sequence (P16473 whole entry, looked up): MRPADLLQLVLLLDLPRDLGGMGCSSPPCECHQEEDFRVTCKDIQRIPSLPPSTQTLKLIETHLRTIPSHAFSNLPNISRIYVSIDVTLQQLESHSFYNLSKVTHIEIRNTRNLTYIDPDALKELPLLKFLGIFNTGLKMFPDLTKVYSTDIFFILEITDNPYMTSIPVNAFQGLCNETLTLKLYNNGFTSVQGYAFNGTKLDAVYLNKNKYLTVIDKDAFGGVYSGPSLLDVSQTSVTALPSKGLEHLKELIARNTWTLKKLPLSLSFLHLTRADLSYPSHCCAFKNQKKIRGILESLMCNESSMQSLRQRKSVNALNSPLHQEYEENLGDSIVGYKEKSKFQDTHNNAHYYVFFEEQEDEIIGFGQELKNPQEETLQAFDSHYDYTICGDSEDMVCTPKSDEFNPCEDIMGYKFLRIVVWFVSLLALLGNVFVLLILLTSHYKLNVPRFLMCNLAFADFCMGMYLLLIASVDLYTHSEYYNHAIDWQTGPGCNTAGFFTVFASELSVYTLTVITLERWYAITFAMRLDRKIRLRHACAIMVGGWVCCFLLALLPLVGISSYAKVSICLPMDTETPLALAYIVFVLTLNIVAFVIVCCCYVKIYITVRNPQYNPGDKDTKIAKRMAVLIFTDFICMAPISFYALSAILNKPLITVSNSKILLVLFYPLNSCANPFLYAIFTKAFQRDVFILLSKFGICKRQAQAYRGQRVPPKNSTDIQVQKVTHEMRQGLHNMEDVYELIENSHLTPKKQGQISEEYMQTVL
Thyrotropin-releasing hormone receptor (Homo sapiens), sequence (P34981 whole entry, looked up): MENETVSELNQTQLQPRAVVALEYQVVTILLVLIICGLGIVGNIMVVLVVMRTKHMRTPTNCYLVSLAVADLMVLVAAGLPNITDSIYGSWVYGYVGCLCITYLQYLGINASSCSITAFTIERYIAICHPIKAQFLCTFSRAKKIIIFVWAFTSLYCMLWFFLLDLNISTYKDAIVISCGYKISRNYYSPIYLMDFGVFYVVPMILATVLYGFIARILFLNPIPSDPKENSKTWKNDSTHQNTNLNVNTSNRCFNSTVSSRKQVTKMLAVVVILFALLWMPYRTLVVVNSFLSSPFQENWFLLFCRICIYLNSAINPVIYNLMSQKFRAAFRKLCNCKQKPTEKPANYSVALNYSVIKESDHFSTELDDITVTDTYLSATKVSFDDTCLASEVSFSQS

NS(=O)(=O)c1cc(C(=O)O)cc(N2CCCC2)c1Oc1ccccc1
inactive: Potency [1] | Potency [2] | Potency [3] | Potency [4] | Potency [5] | Potency [6] | outcome [7] | outcome [8] | outcome [9] | outcome [10] | Potency [11] | Potency [12] | Potency [13] | outcome [14] | Potency [15] | Potency [16] | Potency [17] | Potency [18]

COc1nc(N)nc2c1ncn2[C@@H]1O[C@H](CO)[C@@H](O)[C@@H]1O
inactive: Potency [1] | Potency [2] | Potency [3] | Potency [4] | Potency [5] | Potency [6] | outcome [7] | outcome [8] | outcome [9] | outcome [10] | Potency [11] | Potency [12] | Potency [13] | Potency [15]

C[C@@H]1CCN(C(=O)[C@H](CCCN=C(N)N)NS(=O)(=O)c2cccc3c2NC[C@H](C)C3)[C@@H](C(=O)O)C1
inactive: Potency [1] | Potency [2] | Potency [3] | Potency [4] | Potency [5] | Potency [6] | outcome [7] | outcome [8] | outcome [9] | Potency [11] | Potency [12] | Potency [13] | outcome [14] | Potency [15] | Potency [16] | Potency [17] | Potency [18]

CC(=O)CC(C)C
inactive: Potency [1] | Potency [2] | Potency [3] | Potency [4] | Potency [5] | Potency [19] | Potency [6] | outcome [7] | outcome [8] | Potency [11] | Potency [12] | Potency [13] | outcome [14] | Potency [15] | Potency [16]

COC(=O)NN
inactive: Potency [1] | Potency [2] | Potency [3] | Potency [4] | Potency [5] | Potency [19] | Potency [6] | outcome [8] | outcome [9] | outcome [10] | Potency [11] | Potency [12] | Potency [13] | outcome [14] | Potency [15] | Potency [16]

O=C(O)c1ccccc1OP(=O)(O)O
inactive: Potency [1] | Potency [2] | Potency [3] | Potency [4] | Potency [5] | Potency [6] | outcome [7] | outcome [8] | outcome [9] | Potency [11] | Potency [12] | Potency [13] | outcome [14] | Potency [15] | Potency [16]

O=C1NC(=O)[C@@]2(CCOc3ccc(F)cc32)N1
inactive: Potency [1] | Potency [2] | Potency [3] | Potency [4] | Potency [5] | Potency [19] | Potency [6] | outcome [7] | outcome [8] | Potency [11] | Potency [12] | Potency [13] | outcome [14] | Potency [15] | Potency [16] | Potency [17] | Potency [18]

C=COCC1CCC(CO)CC1 (stereo unspecified)
inactive: Potency [1] | Potency [2] | Potency [3] | Potency [4] | Potency [5] | Potency [19] | Potency [6] | outcome [8] | outcome [9] | outcome [10] | Potency [11] | Potency [12] | Potency [13] | outcome [14] | Potency [15] | Potency [16]

CC(C)OC(=O)c1ccccc1
inactive: Potency [1] | Potency [2] | Potency [3] | Potency [4] | Potency [5] | Potency [19] | Potency [6] | outcome [7] | outcome [8] | Potency [11] | Potency [12] | Potency [13] | outcome [14] | Potency [15] | Potency [16]

NC(=O)Nc1ccccc1
inactive: Potency [1] | Potency [2] | Potency [3] | Potency [4] | Potency [5] | Potency [19] | Potency [6] | outcome [8] | Potency [11] | Potency [12] | Potency [13] | outcome [14] | Potency [15] | Potency [16]

CN(C)CCCNCCCN(C)C
inactive: Potency [1] | Potency [2] | Potency [3] | Potency [4] | Potency [5] | Potency [19] | outcome [7] | outcome [8] | outcome [9] | outcome [10] | Potency [11] | Potency [12] | Potency [13] | outcome [14] | Potency [15] | Potency [16]

COC(C)(C)CCCC(C)CC=O (stereo unspecified)
inactive: Potency [1] | Potency [2] | Potency [3] | Potency [4] | Potency [5] | Potency [19] | Potency [6] | outcome [7] | outcome [9] | outcome [10] | Potency [11] | Potency [12] | outcome [14] | Potency [15] | Potency [16]

COC(=O)CC(C)=O
inactive: Potency [1] | Potency [2] | Potency [3] | Potency [4] | Potency [5] | Potency [19] | Potency [6] | outcome [8] | outcome [9] | Potency [11] | Potency [12] | Potency [13] | outcome [14] | Potency [15] | Potency [16]

O=C(O)CN(CCOCCOCCN(CC(=O)O)CC(=O)O)CC(=O)O
inactive: activity change, negative = inhibition [1] 0.526% [at 0.349 µM] | activity change, negative = cytotoxicity [2] 2.94% [at 0.349 µM] | activation [3] -1.13% [at 0.349 µM] | activity change, negative = inhibition [4] 0.191% [at 0.348 µM] | activity change, negative = cytotoxicity [5] 5.83% [at 0.348 µM] | activity change, negative = cytotoxicity [19] 5.81% [at 0.349 µM] | viability change, negative = cytotoxic [6] 3.24% [at 0.29 µM] | activity change, negative = cytotoxicity [7] 0.742% [at 0.29 µM] | activation [8] 3.14% [at 0.29 µM] | activity change, negative = cytotoxicity [11] 6.91% [at 0.349 µM] | caspase activation [12] -0.864% [at 0.349 µM] | activity change, negative = cytotoxicity [13] 10.9% [at 0.349 µM] | activity change, negative = cytotoxicity [15] 2.16% [at 0.349 µM] | activation [16] -3.68% [at 0.349 µM]

c1ccc([C@H]2CN3CCSC3=N2)cc1
inactive: Potency [1] | Potency [2] | Potency [3] | Potency [4] | Potency [5] | Potency [6] | outcome [7] | outcome [8] | outcome [9] | outcome [10] | Potency [11] | Potency [12] | Potency [13] | outcome [14] | Potency [15] | Potency [16] | Potency [17] | Potency [18]

O=C1CCCCCCCCCCCN1
inactive: Potency [1] | Potency [2] | Potency [3] | Potency [4] | Potency [5] | Potency [19] | Potency [6] | outcome [8] | outcome [9] | outcome [10] | Potency [11] | Potency [12] | Potency [13] | outcome [14] | Potency [15]
active: Potency [16] 48.5 µM and 27.3 µM

From PubChem BioAssay (Tox21)
